Source: PubChem BioAssay
Cruzain Triton: qHTS Assay for Promiscuous and Specific Inhibitors of Cruzain (with detergent); purified cruzain, Z-FR-AMC fluorescence, 0.01% Triton; Potency, µM, inactives show max response, negative = inhibition, usual class: inhibitors; 200,000 tested, 0.43% active; AID 1478, 2009;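 note: plate controls were neutral wells for no effect and buffer without enzyme for full effect; nearly all actives have a fitted effect of over 40% in size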
Target sequence (P25779 123-467 limits assumed): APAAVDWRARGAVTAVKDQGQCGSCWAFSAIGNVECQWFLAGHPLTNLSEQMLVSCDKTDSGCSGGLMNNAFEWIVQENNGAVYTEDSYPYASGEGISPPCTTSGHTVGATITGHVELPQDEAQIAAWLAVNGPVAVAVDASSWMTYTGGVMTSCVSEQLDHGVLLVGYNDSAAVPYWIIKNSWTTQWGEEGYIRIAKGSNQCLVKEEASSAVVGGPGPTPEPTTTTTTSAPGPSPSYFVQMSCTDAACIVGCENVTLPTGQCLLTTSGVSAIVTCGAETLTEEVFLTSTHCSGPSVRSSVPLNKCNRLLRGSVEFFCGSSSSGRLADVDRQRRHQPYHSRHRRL
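Cruzain (1.5 nM) preincubated 15 min at RT with compound in 100 mM sodium acetate pH 5.5, 5 mM DTT, 0.01% Triton X-100. Reaction started with 2 uM Z-FR-AMC; AMC fluorescence (ex 360/em 450 nm) change over 60 s gave rate.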
Cruzain noTriton: qHTS Assay for Promiscuous and Specific Inhibitors of Cruzain (without detergent) | Cruzipain (Trypanosoma cruzi), P25779 | Potency, µM, for inactives: max response, negative = inhibition, usual class: inhibitors | purified cruzain, Z-FR-AMC fluorescence, no detergent | 200,000 tested, 2.3% active | AID 1476, 2009;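 note: plate controls were enzyme without inhibitor for no effect and buffer without enzyme for full effect; nearly all actives have a fitted effect of over 40% in size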
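Detergent-free condition (0.00005% Triton X-100) in acetate buffer pH 5.5 with DTT. 1.5 nM enzyme and compound were pre-mixed 15 min, then 2 uM Z-FR-AMC substrate added; reaction progress from fluorescence change between first and third reads (60 s).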
* hit, by the source's call; ? = inconclusive. The list is not random: actives were taken first. Their share in the collection is about 2.4%. Calls come from the whole dose curve; as a rule, active = well fitted curve in the direction sought with a large enough effect; inconclusive = small, poorly fitted or top-dose-only effect, or another doubt; inactive = no such curve, though single readings can be large; an effect the other way counts as inactive or inconclusive. Potency is the fitted concentration of half-maximal effect.

SMILES | Cruzain Triton | Cruzain noTriton
COc1ccccc1Nc1nc(-c2ccccc2Cl)c2cc(Br)ccc2n1 | 4% | 18%
Cc1cccc(-c2c3c(=O)n(C)c(=O)n(C)c3c3cnc4ccccc4n23)c1 | -2% | 5%
CCOC(=O)c1noc2ncn(CC(=O)Nc3ccccc3OC)c(=O)c12 | 0% | ?
COc1ccc(N2CSC3=C(C#N)C(c4ccc(OC)c(OC)c4)CC(=O)N3C2)c(OC)c1 (stereo not given) | -12% | -15%
Cc1cccc(C(=O)NC(NC(=S)Nc2ccc(S(N)(=O)=O)cc2)C(Cl)(Cl)Cl)c1 (stereo not given) | 13µM* | 25µM*
Cc1cc(C)c(Nc2cc(S(=O)(=O)O)c(N)c3c2C(=O)c2ccccc2C3=O)c(C)c1 | 25µM* | ?
Cc1cccc(C(=O)Nc2sc3c(c2C(=O)N2CCCCC2)CCC(C)C3)c1 (stereo not given) | -2% | -18%
Cc1cc(NC(=O)CSc2nc3c(sc4ccccc43)c(=O)n2CCCN2CCOCC2)n[nH]1 | -13% | -22%
O=C(O)C[C@@H](C(=O)O)c1ccccc1[N+](=O)[O-] | 3% | 11%
Cc1ccccc1NC(=O)COC(=O)/C=C/c1cccc(C(F)(F)F)c1 | 0% | 25µM*
COc1cccc(CSCC(=O)O)c1 | -3% | -2%
CCN(CC)c1nc(C#N)cc(-c2ccc(OC)cc2)n1 | -14% | -14%
Cc1ccc(C)c2[nH]c(=O)c(CN(CCN3CCCC3)C(=O)Nc3cccc(Cl)c3)cc12 | -22% | 25µM*
COc1ccc(C2=CSC3=C(C(=O)c4cccc(S(=O)(=O)N(C)C)c4)CCN23)cc1 | -8% | 25µM*
CNC(=O)c1cc2c(=O)n3cc(C)ccc3nc2n(C(C)C)c1=N | 28µM* | ?
C=C(C)C(=O)OCCCCCCCCCC | 2% | -9%
CC(Sc1nnc(NCc2ccccc2)s1)C(=O)Nc1ccc2c(c1)C(=O)c1ccccc1C2=O (stereo not given) | -9% | 32µM*
Cc1cc(C)c2c(=O)cc(C(=O)Nc3sc4c(c3C(=O)NCc3ccccc3)CCCC4)oc2c1 | 0% | -10%
COc1ccc(N(CC(=O)N2CCc3ccccc3C2)S(=O)(=O)c2ccc(C)cc2)cc1Cl | -6% | -9%
N#C/C(=C\c1cn(Cc2ccc(C#N)cc2)c2ccccc12)C(=O)NCc1cccs1 | -3% | ?
COc1ccc(C)cc1NC(=O)CCS(=O)(=O)c1cc2c3c(c1)CCN3C(=O)CC2 | -15% | 2%
Cc1ccc2nc(N3CCC(C(=O)N4CCN(c5cccc(Cl)c5)CC4)CC3)[nH]c2c1 | -6% | 3%
O=C(NC[C@@H]1CCCCN1)c1cc(OCC(F)(F)F)ccc1OCC(F)(F)F | 6% | 4%
Cc1cc(C)c(C)c(S(=O)(=O)ON2C(=O)c3ccccc3C2=O)c1C | 20µM* | 25µM*
c1ccc(N2CCN(c3nc4ccccc4n4nnnc34)CC2)cc1 | 4% | 25µM*
SMILES | Cruzain Triton | Cruzain noTriton
Nc1nc2c(C(=O)NCc3cccs3)nnn2c2cccc(Cl)c12 | 2% | 4%
O=Nc1ccc(Nc2ccccc2)cc1 | 7.1µM* | 7.9µM*
O=S(=O)(c1ccc(Cl)cc1)c1nc(-c2ccccc2Br)oc1NCc1ccccc1 | -7% | ?
COc1ccc(-c2csc(-c3c(N)c(C(=O)c4ccccc4)n4ccccc34)n2)cc1 | 2% | ?
N=C1S/C(=C\c2ccccc2F)C(=O)N1c1ccc(F)cc1 | -3% | ?
Nc1c(-c2nc(-c3ccc(F)cc3)cs2)c2ccccn2c1C(=O)c1ccc2c(c1)OCO2 | 1% | -29%
COC(=O)Cc1nnc(NC(=O)c2ccccc2)s1 | -2% | -8%
N#CSCSC#N | -27% | -15%
Cc1ccc2nc(NC(=O)c3ccc(-c4nc5ccccc5s4)s3)sc2c1 | -20% | 4µM*
CCOC(=O)CC1C(=O)NCCN1C(=O)c1cc2c(=O)n3cccc(C)c3nc2s1 (stereo not given) | -19% | 8%
COc1ccc(-n2c(=S)[nH]c3cc(C(=O)Nc4cccc(C)c4)ccc3c2=O)cc1 | 1% | 13µM*
O=S1(=O)c2ccccc2N(Cc2ccc(Cl)cc2F)c2ccccc21 | -9% | 32µM*
CC(NC(=O)C1CCN(S(=O)(=O)c2cc([N+](=O)[O-])ccc2Cl)CC1)c1ccccc1 (stereo not given) | -4% | -8%
CCOc1ccc(CNC(=O)CCCn2nc(C)c3sc4ccccc4c3c2=O)cc1 | -7% | 20µM*
N#Cc1c(N)nc(SCC(=O)NC2CCCCC2)c(C#N)c1-c1ccc(Cl)cc1 | -3% | 16µM*
COc1cc2nc(SCc3ccc(C(F)(F)F)cc3)n(Cc3cccs3)c(=N)c2cc1OC | -1% | ?
O=S(=O)(NCCc1csc2nc(-c3ccc(Cl)cc3)nn12)c1ccc(Oc2ccccc2)cc1 | 0% | -2%
Cc1ccc(C(=O)N/N=C/c2ccc(-c3ccccc3[N+](=O)[O-])o2)cn1 | -10% | 1%
Cc1nc(-c2ccc(S(=O)(=O)N3CCCCCC3)cc2)cs1 | -2% | -12%
O=C(CSc1nnc(-c2c[nH]c3ccccc23)o1)N(Cc1ccccc1)c1ccc(F)cc1 | -5% | 13µM*
CCOc1ccccc1-n1nnnc1SCC(=O)Nc1cc2oc3ccccc3c2cc1OC | 4% | 7.9µM*
O=C(C1CCN(S(=O)(=O)Cc2ccccc2)CC1)N1CCN(c2cccc(Cl)c2)CC1 | -5% | 17%
Cc1ccc(C)c(N2CCN(CCCNC(=O)c3ccc4nc(N5CCCCC5)sc4c3)CC2)c1 | -1% | 8%
CCOc1ccc(-c2cn3c(n2)sc2cc(C(=O)NCCCN4CCCCC4)ccc23)cc1 | -2% | 4µM*
O=c1/c(=C\c2cccn2-c2ccccc2)sc2nc3ccccc3n12 | 3% | ?
SMILES | Cruzain Triton | Cruzain noTriton
COc1ccc2c(c1)N(C[C@@H](C)CN(C)C)c1ccccc1S2 | -2% | -5%
COP(=O)(OC)OC(c1ccc(Cl)cc1)P(=O)(OC)OC (stereo not given) | 0% | 2%
Cc1ccc(Nc2nc(-c3ccc(S(=O)(=O)N4CCCC4)cc3)cs2)cc1C | 4% | 13µM*
Cc1ccccc1OCCCCn1c(CCNC(=O)C(C)(C)C)nc2ccccc21 | -7% | ?
COc1ccc(CNC(=O)c2ccc3c(c2)N(Cc2ccccc2)C(=O)c2ccccc2S3(=O)=O)cc1 | 1% | ?
COP(=O)(OC)c1nc(-c2cccc3ccccc23)oc1NCCc1ccccc1 | 25µM* | ?
CCCCOCCOCCOCc1cc2c(cc1CCC)OCO2 | -1% | 18%
CCOC(=O)N1CCN(C(=O)CS(=O)(=O)c2cn(Cc3ccccc3C)c3ccccc23)CC1 | 1% | -4%
Cc1cccc(C)c1-n1c(C)cc(/C=N/NC(N)=S)c1C | -16% | ?
O=C(CNC(=O)C1CCCCC1)Nc1ccccc1Cl | -2% | 4%
Cc1cccn2c(=O)c3cc(C(=O)NC(C)C)c(=N)n(Cc4ccncc4)c3nc12 | 32µM* | ?
CCOc1ccccc1CNC(=O)Cn1c(-c2ccccc2)cc(C(C)=O)c1C | 0% | -14%
Cc1ccc(-n2c(C)cc(/C=c3/sc4nc5ccccc5n4c3=O)c2C)cc1 | 0% | 10µM*
Cc1cccc(CN2C(=O)c3ccccc3Sc3ccc(C(=O)NCc4cccs4)cc32)c1 | 0% | ?
O=C(CCN1C(=O)/C(=C\c2ccccc2Cl)SC1=S)N1CCN(c2ccccc2)CC1 | -2% | 16µM*
